Measurements from PubChem BioAssay (NCI).
About 79,000 compounds went through this panel and 15% of them were active in at least one assay; those are over-represented in the sample as a whole. Activity calls are given as the source filed them. Rule as the data show it: active = growth inhibition above about 70%; inactive = the rest.

Tests used:
[1] = NCI Yeast Anticancer Drug Screen. Data for the rad50 strain (AID 155);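 also: 0% = growth of vehicle-only cultures of the same strain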; settings: S. cerevisiae rad50 strain growth inhibition, stronger effect = higher value
Procedure, shortened: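 Genetically altered yeast (DNA repair pathway); compound treatment; growth inhibition vs vehicle ctrl.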

[2] = NCI Yeast Anticancer Drug Screen. Data for the mec2-1 strain (AID 157); settings: S. cerevisiae mec2-1 strain, stronger effect = higher value
Procedure, shortened: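 Yeast mec2-1 mutant treated with compound. Readout: growth inhibition vs vehicle controls.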

[3] = NCI Yeast Anticancer Drug Screen. Data for the sgs1 mgt1 strain (AID 161);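 also: 0% = growth of cultures given vehicle only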; settings: S. cerevisiae sgs1 mgt1 strain, stronger effect = higher value
Procedure, shortened: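 Mutant yeast exposed to compound; growth scored against vehicle-only wells.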

[4] = NCI Yeast Anticancer Drug Screen. Data for the cln2 rad14 strain (AID 165);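 also: 0% = growth equal to vehicle treated cultures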; settings: S. cerevisiae cln2 rad14 strain, stronger effect = higher value
Procedure, shortened: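 cln2 rad14 yeast strain; compound exposure; growth inhibition read vs vehicle controls.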

[5] = NCI Yeast Anticancer Drug Screen. Data for the bub3 strain (AID 167); settings: S. cerevisiae bub3 mutant strain, stronger effect = higher value
Procedure, shortened: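 Yeast carrying a defined mutation is treated with each compound, and growth is compared with that of vehicle-exposed cells to give inhibition.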

[6] = NCI Yeast Anticancer Drug Screen. Data for the mlh1 rad18 strain (AID 175); settings: S. cerevisiae mlh1 rad18 strain growth inhibition, stronger effect = higher value
Procedure, shortened: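 Yeast w/ defined DNA-repair lesions; compound exposure; growth vs vehicle controls → % inhibition.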

[7] = at 5.0 µM (retest, dose inferred, filed as 0.5)
[8] = at 50.0 µM (retest, dose inferred, filed as 5.0)

Measured: growth inhibition

C/C(=N\N=C(\[Se])N1CCN(c2ccccn2)CC1)c1ccccn1
active: [1]; [8] 88% | [1]; at 50.0 µM 70.3% | [2]; [8] 98% | [3]; [8] 95% | [3]; at 50.0 µM 82% | [4]; [8] 83% | [5]; [8] 96% | [5]; at 50.0 µM 93.2% | [6]; [8] 93% | [6]; at 50.0 µM 78.2%
inactive: [1]; [7] -2% | [2]; [7] -1% | [2]; at 50.0 µM 70% | [3]; [7] 5% | [4]; [7] -9% | [4]; at 50.0 µM 9.4% | [5]; [7] 9% | [6]; [7] 59%

COc1cc(C=Nc2cc(Br)c(OC)c(Br)c2)ccc1N(CCCl)CCCl
active: [1]; [8] 73% | [1]; at 50.0 µM 84.5% | [2]; [8] 79% | [3]; at 50.0 µM 76.2% | [6]; [8] 95% | [6]; at 50.0 µM 83.2%
inactive: [1]; [7] 1% | [2]; [7] -12% | [2]; at 50.0 µM 31.4% | [3]; [7] -1% | [3]; [8] 45% | [4]; [7] 1% | [4]; [8] 46% | [4]; at 50.0 µM 55.7% | [5]; [7] -8% | [5]; [8] -3% | [5]; at 50.0 µM -1.45% | [6]; [7] 54%

CC(=O)C1CCC2C3CCC4=CC(=[N+]5CCCCC5)CCC4(C)C3CCC12C (configuration not stated)
active: [1]; [7] 98% | [1]; [8] 74% | [1]; at 50.0 µM 95.4% | [2]; [7] 100% | [2]; [8] 95% | [2]; at 50.0 µM 96.4% | [3]; [7] 97% | [3]; [8] 95% | [3]; at 50.0 µM 97.5% | [4]; [7] 99% | [4]; [8] 87% | [4]; at 50.0 µM 91.7% | [5]; [7] 99% | [5]; [8] 93% | [5]; at 50.0 µM 93.5% | [6]; [7] 99% | [6]; [8] 92% | [6]; at 50.0 µM 95.8%

CCNC(=O)O/N=C1/C=C2CC[C@@H]3C(CC[C@@]4(C)C3CC[C@@H]4OC(=O)NCC)[C@@]2(C)CC1 (some centres not stated)
inactive: [1]; [8] 66% | [2]; [8] 45% | [4]; [8] 14% | [5]; [8] 58% | [6]; [8] 69%
active: [1]; [7] 94% | [1]; at 50.0 µM 97.8% | [2]; [7] 97% | [2]; at 50.0 µM 98.1% | [3]; [7] 97% | [3]; [8] 72% | [3]; at 50.0 µM 97.5% | [4]; [7] 96% | [4]; at 50.0 µM 96.2% | [5]; [7] 93% | [5]; at 50.0 µM 97.2% | [6]; [7] 97% | [6]; at 50.0 µM 97.5%

CC[C@H](C)c1occ2c(O)c(C(=O)O)c(=O)cc-2c1C
active: [1]; [8] 98% | [2]; [7] 71% | [2]; [8] 99% | [3]; [7] 99% | [3]; [8] 99% | [4]; [8] 99% | [5]; [7] 74% | [5]; [8] 99% | [6]; [7] 88% | [6]; [8] 98% | [6]; at 50.0 µM 81.2%
inactive: [1]; [7] 56% | [1]; at 50.0 µM 24.5% | [2]; at 50.0 µM -2.7% | [3]; at 50.0 µM 12.2% | [4]; [7] 31% | [4]; at 50.0 µM 3.2% | [5]; at 50.0 µM 12.2%

CC1=CC2OC3CC4OC(=O)/C=C/C=C/C(C(C)O)OCC(O)C(C)CC(=O)OCC2(CC1O)C4(C)C31CO1 (configuration not stated)
inactive: [1]; [7] 39% | [2]; [7] 40% | [3]; [7] 48% | [4]; [7] 34% | [5]; [7] 25% | [6]; [7] 42%
active: [1]; [8] 96% | [1]; at 50.0 µM 90.4% | [2]; [8] 99% | [2]; at 50.0 µM 91.9% | [3]; [8] 94% | [3]; at 50.0 µM 92.2% | [4]; [8] 94% | [4]; at 50.0 µM 90.3% | [5]; [8] 95% | [5]; at 50.0 µM 91% | [6]; [8] 98% | [6]; at 50.0 µM 89.2%

CC12CCC(C)(c3cc(O)c(O)cc31)c1cc(O)c(O)cc12
inactive: [1]; [7] -4% | [1]; [8] 4% | [1]; at 50.0 µM 52.3% | [2]; [7] -1% | [2]; [8] -1% | [2]; at 50.0 µM 31.4% | [3]; [7] -1% | [3]; [8] 4% | [3]; at 50.0 µM 37% | [4]; [7] 2% | [4]; [8] 19% | [4]; at 50.0 µM 57.5% | [5]; [7] 4% | [5]; [8] 33% | [5]; at 50.0 µM 43.9% | [6]; [7] -1% | [6]; [8] 22%
active: [6]; at 50.0 µM 70.1%

C[n+]1c(/C=C/c2ccc(O)c3ncccc23)[se]c2ccccc21
active: [1]; [8] 93% | [1]; at 50.0 µM 93.4% | [2]; [8] 90% | [2]; at 50.0 µM 93.5% | [3]; [8] 91% | [3]; at 50.0 µM 92.3% | [4]; [8] 88% | [4]; at 50.0 µM 92% | [5]; [8] 91% | [5]; at 50.0 µM 93% | [6]; [8] 90% | [6]; at 50.0 µM 93.4%
inactive: [1]; [7] 22% | [2]; [7] 2% | [3]; [7] 24% | [4]; [7] 11% | [5]; [7] 2% | [6]; [7] 43%

O=[N+]([O-])c1cc([N+](=O)[O-])c2cccnc2c1O
active: [1]; at 50.0 µM 98.6% | [2]; at 50.0 µM 98.3% | [3]; at 50.0 µM 97.5% | [4]; at 50.0 µM 94.3% | [5]; at 50.0 µM 98% | [6]; at 50.0 µM 96.8%
inactive: [1]; [7] -4% | [1]; [8] 3% | [2]; [7] -10% | [2]; [8] -10% | [3]; [7] -3% | [3]; [8] 11% | [4]; [7] 2% | [4]; [8] -2% | [5]; [7] -7% | [5]; [8] -11% | [6]; [7] -4% | [6]; [8] -7%
